Assay results reported in PubChem BioAssay AID1645855 (Buhrlage Lab, Dana-Farber Cancer Institute and Novartis …, 2021).
In all, about 47,000 compounds went through this assay and about 3,100 (6.6%) were called active. The sample holds actives, similar compounds and a random draw of the others, so the mix is not that of the screen. Unmarked numbers belong to inactive results. Rule as the data show it: active = inhibition above about 30%; inactive = the rest.

Biological target: Ubiquitin carboxyl-terminal hydrolase 17-like protein 5 (Homo sapiens) (UniProt A8MUK1)
Test: blocks human USP17 ubiquitin-rhodamine cleavage (AID 1645855)
Details: purified USP17, Ub-rhodamine cleavage fluorescence, 3 h; at 50 µM; active compounds read high

Chain of Ubiquitin carboxyl-terminal hydrolase 17-like protein 5 (Homo sapiens) (A8MUK1 whole entry, looked up): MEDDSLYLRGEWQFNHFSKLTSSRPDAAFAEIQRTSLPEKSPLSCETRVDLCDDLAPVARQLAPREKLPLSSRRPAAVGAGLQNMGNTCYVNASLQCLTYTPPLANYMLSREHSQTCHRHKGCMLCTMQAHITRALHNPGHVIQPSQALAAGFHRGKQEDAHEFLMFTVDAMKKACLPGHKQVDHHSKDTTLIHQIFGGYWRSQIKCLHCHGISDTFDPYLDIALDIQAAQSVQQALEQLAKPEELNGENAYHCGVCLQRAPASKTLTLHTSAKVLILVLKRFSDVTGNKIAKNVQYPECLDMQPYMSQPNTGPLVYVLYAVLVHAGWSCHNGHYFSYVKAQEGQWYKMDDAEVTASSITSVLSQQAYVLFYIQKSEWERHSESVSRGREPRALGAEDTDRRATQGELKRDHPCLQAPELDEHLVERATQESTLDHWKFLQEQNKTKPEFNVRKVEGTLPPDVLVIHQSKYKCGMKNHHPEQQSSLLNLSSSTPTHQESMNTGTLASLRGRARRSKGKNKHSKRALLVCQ

Row | Compound | inhibition
1 | O=C(Nc1ccc2c(c1)OCO2)c1sc2cc(Cl)ccc2c1Cl | -7.31%
2 | O=C(Cc1cccc2ccccc12)Nc1nc2ccc(F)cc2s1 | 23.9%
3 | CN(c1ccccc1)c1nc(=O)n(CC(=O)Nc2ccc3c(c2)OCCO3)c2ccccc12 | 54% (active)
4 | c1coc(CNc2nc(Nc3cccc4ccccc34)nc3ccccc23)c1 | 83.4% (active)
5 | CCOc1ccc(NC(=O)Cn2cc(C(=O)c3ccc(Cl)cc3)c(=O)c3cc(OC)ccc32)cc1 | 57.1% (active)
6 | C\C=C(/C=C(C)/C=C(C)/C=C/C=C(\C)C(=O)[C@]12O[C@H]1[C@@](O)(CCO)NC2=O)C(=O)OC | -48.6%
7 | COc1ccc(F)c([C@@H]2NC(=O)CC[C@H]2NCc2cccc(O)c2)c1 | -6.39%
8 | Cn1c(CCN2CCCC2)nc2cc(NC(=O)c3cccc([N+](=O)[O-])c3)ccc21 | 16.8%
9 | Cn1c(=O)c2c(ncn2CC(=O)OCc2cccc([N+](=O)[O-])c2)n(C)c1=O | -12.3%
10 | CN1[C@@H](CCC(=O)N2CCN(c3ccccc3)CC2)CNC(=O)[C@H]2NCC[C@H]21 | 7.19%
11 | COc1ccc(-c2nnc(-c3cccc(S(=O)(=O)N4CCCC4)c3)o2)cc1 | 13.3%
12 | COc1cc(NC(=O)c2noc3c2CCc2sccc2-3)cc(OC)c1 | 48.3% (active)
13 | CC(OC(=O)c1cn(-c2ccccc2)nc1-c1cccnc1)C(=O)Nc1cccc(S(=O)(=O)N(C)C)c1 (stereo not drawn) | 41.1% (active)
14 | CC(C)=CCC(O)C1=CC(=O)c2c(O)ccc(O)c2C1=O (stereo not drawn) | 95.2% (active)
15 | O=C(NCC(c1ccccc1)N1CCCCC1)c1cc(-c2cccs2)on1 (stereo not drawn) | -11.5%
16 | CC/C=C\[C@@H]1O[C@H]1C1=C(C)C(=O)C2(O1)C(=O)NC(OC)(C(=O)c1ccccc1)C2O (stereo partly drawn) | -4.56%
17 | Cc1cccc(N2CCN(C(=O)C3CCCN(S(=O)(=O)N4CCC5(CC4)OCCO5)C3)CC2)c1C (stereo not drawn) | 9.89%
18 | COc1ccc(-c2cc(C(=O)Nc3sccc3C(N)=O)c3ccccc3n2)cc1 | -139%
19 | O=C(Cc1ccccc1)N1CCN(c2ccc(N3CCCC3)nn2)CC1 | 15%
20 | CC(C)(C)n1nc(C2CC2)c(Br)c1NC(=O)c1ccccc1F | 93.7% (active)
21 | COC(=O)c1cccc(N(C(=O)c2cnccn2)C(C(=O)NC2CCCCC2)c2ccc(OC)c(OC)c2)c1 (stereo not drawn) | -9.26%
22 | COc1ccc(C(NC(=O)CN(C)Cc2ccc3c(c2)OCO3)c2ccccc2)cc1 (stereo not drawn) | 35.3% (active)

Row | Compound | inhibition
23 | CC1=C2C[C@@H]3C(CN4CCN(c5ccccn5)CC4)C(=O)O[C@@H]3C[C@@]2(C)CCC1 (stereo partly drawn) | -3.81%
24 | Cc1cccc(NC(=O)Cn2c(C)ncc(C(=O)NC3CCCC3)c2=O)c1C | 2.77%
25 | CC(NC(=O)c1ccc2ncnc(N3CCOCC3)c2c1)c1ccccc1 (stereo not drawn) | 9.89%
26 | CCOc1ncccc1C(=O)NNC(=O)c1cn(-c2ccccc2)nc1-c1ccccc1 | 2.51%
27 | O=C(OCc1ccccc1F)c1cc(-c2ccccc2)nc2ccccc12 | 7.27%
28 | COc1ccc(NC(=O)c2cc(=O)[nH]c3ccccc23)cc1S(=O)(=O)N1CCOCC1 | -3.19%
29 | Cn1cc(CN2CCC3(CC2)Nc2cc(Cl)ccc2C2=NCCN23)cn1 | -4.3%
30 | C=CCn1c(N2CCC(C(=O)NCC(C)O)CC2)nc2ccccc21 (stereo not drawn) | 9.39%
31 | O=C(O)c1ccc(-n2cc(-c3cnccn3)cn2)cc1 | 1.05%
32 | Cc1ccc(-n2c3c(c(=O)[nH]c2=O)CN(Cc2ccco2)CN3)cc1 | -9.75%
33 | O=C1N[C@H]2OCCC[C@H]2[C@H](c2ccccc2C(=O)O)N1 | -6.46%
34 | COc1cc2c(cc1OC)CN(C(=O)c1cc(=O)c3ccccc3o1)CC2 | 8.62%
35 | CS(=O)(=O)c1cnc(N2CCCCC2)nc1C1CCN(C(=O)CCc2ccco2)CC1 | 5.15%
36 | COc1ccc(C2=Nc3ncnn3C2=NCc2ccc(F)cc2)cc1OC | -4%
37 | C#CCOc1ccc(CN2CCc3nc(-c4cccnc4)[nH]c(=O)c3C2)cc1OC | -0.00604%
38 | Cc1cc(C(=O)Nc2cccc(F)c2)cc2c1N(C)S(=O)(=O)c1ccccc1-2 | 5.77%
39 | Cc1cc(C)n(-c2ccc(C(=O)Nc3ccccc3C(C)C)nn2)n1 | 29.7%
40 | O=C(Nc1nc2ccc(S(=O)(=O)N3CCOCC3)cc2s1)c1cc2ccccc2oc1=O | 34.2% (active)
41 | Cc1ccc(Cn2c(C(=O)O)c(CNC(C)CCc3ccccc3)c3ccccc32)cc1 (stereo not drawn) | -1.67%
42 | O=C(Cc1nnc2c(-c3nc(C4CC4)no3)cccn12)Nc1ccccc1 | 69.9% (active)
43 | Cc1nc(Nc2ncccn2)cc(C2CCCN2S(C)(=O)=O)n1 (stereo not drawn) | 0.142%
